Assay [1] is described as follows: qHTS assay to test for compound auto fluorescence at 535 nm (green) in HEK293 cells (AID 720680). (In qHTS, concentration-response curves come from the screen itself.)
The nature of assay [2]: qHTS assay to test for compound auto fluorescence at 460 nm (blue) in HEK293 cell free culture (AID 720681). Put shortly: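 Test compounds were pinned into cell-free culture medium (DMEM with 10% FBS) and fluorescence was read directly at Ex/Em 405/460 nm. Signals were expressed as fluorescence equivalents of triamterene, with DMSO vehicle as control.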
Assay [3] in a line: qHTS assay to test for compound auto fluorescence at 535 nm (green) in HEK293 cell free culture (AID 720682). Put shortly: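 Read-out: 485/535 nm fluorescence intensity, calibrated against fluorescein. Medium only (DMEM + 10% FBS, no cells); test compound or DMSO vehicle added by pintool before plate reading.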
A short description of assay [4]: qHTS assay to test for compound auto fluorescence at 590 nm (red) in HEK293 cell free culture (AID 720683). The essentials: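 Tox21 10K library compounds were pinned into cell-free DMEM with 10% FBS and fluorescence was read at excitation 540 nm. Activity is expressed as Rose Bengal sodium equivalency.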
The nature of assay [5]: qHTS assay to test for compound auto fluorescence at 590 nm (red) in HepG2 cell free culture (AID 720684). The essentials: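 Measured in medium alone (MEM containing 10% FBS) following pintool addition of compound; emission at 590 nm with 540 nm excitation, referenced to Rose Bengal sodium.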
A short description of assay [6]: qHTS assay to test for compound auto fluorescence at 460 nm (blue) in HepG2 cell free culture (AID 720685). Put shortly: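 Compound (23 nL) or DMSO pinned into cell-free MEM with 10% FBS; blue fluorescence read at 405/460 nm excitation/emission, expressed as auto-fluorescence equivalency to triamterene.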
Assay [7] in a line: qHTS assay to test for compound auto fluorescence at 535 nm (green) in HepG2 cell free culture (AID 720686).
Assay [8] can be described thus: qHTS assay to test for compound auto fluorescence at 460 nm (blue) in HepG2 cells (AID 720687). The essentials: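 Cells (2,000/well in MEM with 10% FBS) attached overnight at 37 C, then were exposed to compound or DMSO for 1 hr at 37 C, 5% CO2. Fluorescence read at Ex/Em 405/460 nm, expressed as triamterene-equivalent signal.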
Assay [9] can be described thus: qHTS assay to identify small molecule antagonists of the glucocorticoid receptor (GR) signaling pathway - cell viability counter screen (AID 720693). Further: nearly all actives have a fitted effect of over 55% in size.
Assay [10] in a line: qHTS assay for identifying genotoxic compounds that show differential cytotoxicity against isogenic chicken DT40 cell lines with known DNA damage response pathways - wild type cell line (AID 743012). Further: nearly all actives have a fitted effect of over 60% in size. Put shortly:
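Wild type DT40, 300 cells/well, ~0.5 h settle at 37 C/5% CO2; compounds in DMSO added by pintool; 40 h at 37 C/5% CO2; CellTiter-Glo, 30 min RT; luminescence.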

A short description of assay [11]: qHTS assay for identifying genotoxic compounds that show differential cytotoxicity against isogenic chicken DT40 cell lines with known DNA damage response pathways - Rev3 mutant cell line (AID 743014). Further: nearly all actives have a fitted effect of over 55% in size. Further: potency means the concentration at half of the fitted maximal effect.
A short description of assay [12]: qHTS assay for identifying genotoxic compounds that show differential cytotoxicity against isogenic chicken DT40 cell lines with known DNA damage response pathways - Rad54/Ku70 mutant cell line (AID 743015). Further: nearly all actives have a fitted effect of over 60% in size.
The nature of assay [13]: qHTS assay to identify small molecule antagonists of the androgen receptor (AR) signaling pathway - cell viability counter screen (AID 743033; further: nearly all actives have a fitted effect of over 45% in size).
Assay [14] can be described thus: qHTS assay to identify small molecule antagonists of the androgen receptor (AR) signaling pathway using the MDA cell line - cell viability counter screen (AID 743041; further: nearly all actives have a fitted effect of over 45% in size). The essentials: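 Viability counter screen run alongside the AR antagonist reporter: cells seeded 5 h before compound, R1881 added, 16 h incubation at 37C without CO2, fluorescent CellTiter-Fluor signal quantified.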

Assay [15] deals with Androgen receptor (Homo sapiens) (UniProt P10275). Nature of the assay: qHTS assay to identify small molecule antagonists of the androgen receptor (AR) signaling pathway (AID 743035; active means well fitted inhibition curve with a large enough effect in the signal ratio in the repeat runs, not every such curve was filed as active; the % refers to the signal ratio). Put shortly:
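Fluorescence from a beta-lactamase FRET substrate (LiveBLAzer B/G, 2 h, room temperature) measured inhibition of R1881-stimulated signaling in GeneBLAzer AR-UAS-bla HEK293 cells exposed to compound for 16 h at 37C.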

For assay [16] the target is unchanged. Nature of the assay: qHTS assay to identify small molecule agonists of the androgen receptor (AR) signaling pathway (AID 743036; active means well fitted activation curve with a large enough effect in the signal ratio in the repeat runs, with a control signal flat, not every such curve was filed as active; the % refers to the signal ratio). The essentials:
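HEK293 cells stably carrying a UAS-driven beta-lactamase reporter (GeneBLAzer AR-UAS-bla-GripTite) were plated at 2,000 cells/well, rested 4 h at 37C, then exposed to compounds in DMSO for 16 h. LiveBLAzer B/G FRET substrate was added for 2 h at room temperature; fluorescence read.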

The target is the same in assay [17]. Nature of the assay: qHTS assay to identify small molecule agonists of the androgen receptor (AR) signaling pathway using the MDA cell line (AID 743040; further: nearly all actives have a fitted effect of over 20% in size). The essentials:
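Luminescence from ONE-Glo, read after 30 min at room temperature, reflects MMTV-driven luciferase in MDA-kb2 cells (AR- and GR-responsive). Treatment lasted 16 h at 37C, 0% CO2.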

Assay [18] has the same target. Nature of the assay: qHTS assay to identify small molecule antagonists of the androgen receptor (AR) signaling pathway using the MDA cell line (AID 743042; further: nearly all actives have a fitted effect of over 55% in size). Put shortly: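 MDA-kb2 cells (human breast carcinoma, stably carrying an MMTV-luciferase reporter responsive to AR and GR) were plated at 3,000 cells/well and preincubated 5 hr at 37C, then given compound plus R1881 agonist for 16 h. ONE-Glo luminescence was read.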

Structures are written as SMILES. Values without a mark were called inactive. Records with an inconclusive call do not appear. Calls of active or inactive are those of the source. Unless noted, the call rests on the fitted dose curve; in most records, active means well fitted curve in the direction sought with a large enough effect in the repeat runs; inconclusive means weak or mixed curves; inactive means no such curve, though single readings can be large; an effect the other way counts as inactive or inconclusive.
On the % scale 0 is the no-effect control and ±100 the full control effect.

Androgen receptor (Homo sapiens), sequence (P10275 whole entry, looked up): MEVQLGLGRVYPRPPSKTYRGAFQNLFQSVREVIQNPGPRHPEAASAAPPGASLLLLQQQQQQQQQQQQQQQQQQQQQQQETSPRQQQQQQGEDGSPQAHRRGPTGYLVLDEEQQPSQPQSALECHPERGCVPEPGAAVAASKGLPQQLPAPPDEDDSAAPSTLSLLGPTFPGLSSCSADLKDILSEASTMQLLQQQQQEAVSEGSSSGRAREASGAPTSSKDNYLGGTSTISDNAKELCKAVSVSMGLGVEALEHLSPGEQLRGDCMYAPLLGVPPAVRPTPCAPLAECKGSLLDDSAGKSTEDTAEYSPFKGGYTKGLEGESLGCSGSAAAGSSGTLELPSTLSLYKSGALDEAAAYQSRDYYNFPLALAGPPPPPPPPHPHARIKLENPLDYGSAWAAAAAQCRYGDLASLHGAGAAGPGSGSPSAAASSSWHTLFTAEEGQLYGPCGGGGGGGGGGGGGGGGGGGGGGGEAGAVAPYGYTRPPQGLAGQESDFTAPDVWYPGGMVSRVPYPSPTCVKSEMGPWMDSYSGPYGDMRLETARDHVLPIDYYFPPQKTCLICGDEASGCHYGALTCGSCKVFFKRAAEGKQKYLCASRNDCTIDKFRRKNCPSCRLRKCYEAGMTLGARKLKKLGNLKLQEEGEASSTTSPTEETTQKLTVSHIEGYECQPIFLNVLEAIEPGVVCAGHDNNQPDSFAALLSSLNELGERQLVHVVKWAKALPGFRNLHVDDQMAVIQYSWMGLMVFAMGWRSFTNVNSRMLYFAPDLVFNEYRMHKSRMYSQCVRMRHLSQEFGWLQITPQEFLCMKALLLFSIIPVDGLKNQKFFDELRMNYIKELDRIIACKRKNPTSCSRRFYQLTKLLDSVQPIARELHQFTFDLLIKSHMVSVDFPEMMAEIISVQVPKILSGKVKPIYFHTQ

As to `CCOC(=O)C(C)(C)C`, the result in assay [1], in assay [2], in assay [3], in [4], in assay [5] and in [6] was inactive. The call in [7], in assay [8], in [13] and in assay [14] was inactive. The Potency entry in assay [9], in assay [10], in assay [11] and in [12] was “inactive” in each case.
In the case of `CCC(O)C(C)(C)C` (stereo unspecified), the compound was called inactive in assay [1], in assay [2], in [3], in [4], in [5] and in assay [6]. The call in assay [7], in assay [8], in assay [13] and in assay [14] was inactive. Besides, the Potency result in [9], in [10], in [11] and in [12] was “inactive” each time.
In the case of `Nc1cc(C(=O)O)ccc1Cl`, the call in assay [1], in assay [2], in [3], in [4], in [5] and in assay [6] was inactive. The result in assay [7], in [8], in assay [13], in assay [16], in assay [17] and in [14] was inactive. The result in [18] was inactive. The Potency result in assay [9], in assay [11], in assay [12] and in assay [15] was “inactive” each time.
For `C[Si]1(C)N[Si](C)(C)N[Si](C)(C)N1`, the call in assay [1], in assay [2], in assay [3], in [4], in [5] and in assay [6] was inactive. Further, the result in [7], in assay [8], in [13] and in assay [14] was inactive. In addition, the Potency entry in assay [9], in assay [10] and in assay [12] was “inactive” in each case.
Take `COc1ccc(OC)c(NC(=O)CC(C)=O)c1`: the result in [1], in [2], in assay [3], in assay [4], in assay [5] and in assay [6] was inactive. Besides, the result in assay [7], in [8], in assay [13] and in assay [14] was inactive. For the same compound, the Potency result in assay [9], in [10] and in [12] was “inactive” throughout.
As to `CCOC(=O)CCCCCCCCC(=O)OCC`, the outcome in [1], in assay [2], in assay [3], in assay [4], in [5] and in [6] was inactive. In addition, the compound was called inactive in [7], in assay [8], in assay [13] and in assay [14]. The Potency entry in assay [9] was “inactive”. In assay [11], the Potency is 61.1 µM (active).
Take `CC(C)COC(=O)CCCCC(=O)OCC(C)C`: the compound was called inactive in assay [1], in assay [2], in assay [3], in assay [4], in assay [5] and in [6]. Besides, the call in assay [7], in assay [8], in assay [13] and in assay [14] was inactive. Besides, the Potency result in [9], in assay [10] and in assay [12] was “inactive” throughout.
Regarding `O=CO`, the fluorescence, % of fluorescein in [1] was -0.109% [at 9.17 µM]. Also, the fluorescence, % of fluorescent control in assay [2] is -0.189% [at 9.17 µM]; in assay [4], -0.0633% [at 9.17 µM]; in [6], -0.136% [at 9.17 µM]; in assay [8], 0.0876% [at 9.17 µM]. In assay [3], the activity change is -0.0948% [at 9.17 µM]. The fluorescence, % of Rose Bengal in [5] is 0.0285% [at 9.17 µM]. In addition, the fluorescence, % of fluorescein control in assay [7] is -0.0013% [at 9.17 µM]. In addition, the viability change, negative = cytotoxic is -3.59% [at 7.04 µM] in [9] and -3.77% [at 8.47 µM] in assay [14]. In addition, the activity change, negative = cytotoxicity in [13] was -5.92% [at 7.04 µM].
For the compound `C1=C\CC/C=C\CC/1`, the compound was classed as inactive in [1], in assay [2], in [3], in assay [4], in assay [5] and in [6]. The result in assay [7], in [8], in assay [13] and in assay [14] was inactive. Also, the Potency result in [9], in assay [10] and in assay [11] was “inactive” in each case.
In the case of `O=S1(=O)CCCC1`, the compound was classed as inactive in assay [1], in assay [2], in assay [3], in [4], in assay [5] and in [6]. Further, the compound was classed as inactive in assay [7], in assay [8], in [13] and in assay [14]. The Potency entry in assay [9], in assay [10] and in assay [12] was “inactive” in each case.
As to `O=C1NC2NC(=O)NC2N1` (stereo unspecified), the compound was called inactive in assay [1], in assay [2], in assay [3], in [4], in assay [5] and in assay [6]. Further, the outcome in assay [7], in assay [8], in [13] and in assay [14] was inactive. Besides, the Potency entry in [9], in assay [10], in [11] and in [12] was “inactive” in each case.
Take `CNCc1ccccc1`: the outcome in assay [1], in [2], in assay [3], in [4], in assay [5] and in assay [6] was inactive. The compound was classed as inactive in assay [7], in assay [8], in assay [13] and in assay [14]. The Potency result in assay [9], in [10], in assay [11] and in assay [12] was “inactive” throughout.
As to `O=S(=O)(O)SSS(=O)(=O)O`, the outcome in assay [1], in assay [2], in assay [3], in assay [4], in assay [5] and in assay [6] was inactive. Moreover, the result in [7], in assay [8], in assay [13], in assay [16], in assay [17] and in assay [14] was inactive. For the same compound, the outcome in assay [18] was inactive. For the same compound, the Potency result in assay [9], in assay [11], in [12] and in assay [15] was “inactive” throughout.
In the case of `CC(C)COC(=O)/C=C/c1ccccc1`, the call in assay [1], in [2], in assay [3], in assay [4], in [5] and in assay [6] was inactive. For the same compound, the result in assay [7], in assay [8], in [13] and in assay [14] was inactive. For the same compound, the Potency result in [9], in assay [10] and in [11] was “inactive” in each case.
